Assay [1] has as its target T1, Tyrosine-protein kinase receptor TYRO3 (Homo sapiens) (UniProt Q06418).
T1 sequence (whole entry): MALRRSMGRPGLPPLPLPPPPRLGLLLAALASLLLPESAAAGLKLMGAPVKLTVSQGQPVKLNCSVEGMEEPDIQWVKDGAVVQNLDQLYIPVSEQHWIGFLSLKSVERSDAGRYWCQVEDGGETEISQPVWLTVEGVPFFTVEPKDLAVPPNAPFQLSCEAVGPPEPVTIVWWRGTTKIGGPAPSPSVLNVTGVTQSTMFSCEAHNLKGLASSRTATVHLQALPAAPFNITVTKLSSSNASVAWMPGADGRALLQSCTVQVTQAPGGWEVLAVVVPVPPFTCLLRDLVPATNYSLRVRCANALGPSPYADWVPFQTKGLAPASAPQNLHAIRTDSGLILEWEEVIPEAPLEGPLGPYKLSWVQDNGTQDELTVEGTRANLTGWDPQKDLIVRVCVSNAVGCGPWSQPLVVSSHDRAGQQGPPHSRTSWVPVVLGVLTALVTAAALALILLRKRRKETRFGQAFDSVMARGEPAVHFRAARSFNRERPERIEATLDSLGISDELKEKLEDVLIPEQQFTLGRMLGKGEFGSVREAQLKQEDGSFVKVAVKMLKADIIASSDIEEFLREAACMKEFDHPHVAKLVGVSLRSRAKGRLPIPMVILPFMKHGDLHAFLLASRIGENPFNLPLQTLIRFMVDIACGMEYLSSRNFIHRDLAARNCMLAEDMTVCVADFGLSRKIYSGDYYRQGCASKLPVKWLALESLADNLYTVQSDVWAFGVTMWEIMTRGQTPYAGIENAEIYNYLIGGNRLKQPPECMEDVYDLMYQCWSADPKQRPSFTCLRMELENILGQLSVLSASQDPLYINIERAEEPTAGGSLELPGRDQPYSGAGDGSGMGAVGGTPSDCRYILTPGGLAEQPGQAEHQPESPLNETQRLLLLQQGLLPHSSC
The following applies: at 1 µM.

Assay [2] deals with Tyrosine-protein kinase Yes (Homo sapiens) (UniProt P07947). The following applies: at 0.1 µM.
Tyrosine-protein kinase Yes (Homo sapiens), sequence (P07947 2-543 limits assumed): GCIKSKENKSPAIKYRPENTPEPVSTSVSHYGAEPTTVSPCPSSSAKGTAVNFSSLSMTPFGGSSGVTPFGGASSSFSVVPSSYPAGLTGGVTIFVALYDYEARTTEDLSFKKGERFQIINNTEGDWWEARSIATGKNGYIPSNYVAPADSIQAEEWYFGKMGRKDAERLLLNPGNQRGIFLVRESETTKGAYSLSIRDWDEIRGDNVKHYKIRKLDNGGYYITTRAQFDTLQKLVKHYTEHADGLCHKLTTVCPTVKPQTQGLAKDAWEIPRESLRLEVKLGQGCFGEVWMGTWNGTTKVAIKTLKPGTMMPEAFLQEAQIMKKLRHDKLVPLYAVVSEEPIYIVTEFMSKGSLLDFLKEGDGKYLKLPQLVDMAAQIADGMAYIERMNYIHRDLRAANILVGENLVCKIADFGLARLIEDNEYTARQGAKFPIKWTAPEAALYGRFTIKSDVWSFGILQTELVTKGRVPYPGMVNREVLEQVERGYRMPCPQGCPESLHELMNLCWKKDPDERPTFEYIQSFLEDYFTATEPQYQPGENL
Assay [3] shares this target. The following applies: at 1 µM.
Assay [4] deals with T2, Tyrosine-protein kinase ZAP-70 (Homo sapiens) (UniProt P43403).
T2 sequence (whole entry): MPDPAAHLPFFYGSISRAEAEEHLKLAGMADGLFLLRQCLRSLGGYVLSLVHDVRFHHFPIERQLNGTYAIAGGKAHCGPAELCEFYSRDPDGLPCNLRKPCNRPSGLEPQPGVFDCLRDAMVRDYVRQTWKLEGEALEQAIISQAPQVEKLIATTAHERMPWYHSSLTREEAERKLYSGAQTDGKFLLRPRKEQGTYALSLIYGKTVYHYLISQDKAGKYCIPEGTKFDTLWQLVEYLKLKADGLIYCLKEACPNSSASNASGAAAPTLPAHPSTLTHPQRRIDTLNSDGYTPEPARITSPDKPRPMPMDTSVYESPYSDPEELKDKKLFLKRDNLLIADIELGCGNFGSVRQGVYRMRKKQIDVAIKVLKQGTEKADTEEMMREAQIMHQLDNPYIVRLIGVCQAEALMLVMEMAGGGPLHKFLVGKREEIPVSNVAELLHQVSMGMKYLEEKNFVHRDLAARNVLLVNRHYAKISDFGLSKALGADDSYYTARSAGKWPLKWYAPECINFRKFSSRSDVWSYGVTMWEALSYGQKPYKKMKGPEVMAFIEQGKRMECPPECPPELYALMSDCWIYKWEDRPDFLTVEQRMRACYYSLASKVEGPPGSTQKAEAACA
Conditions: at 0.1 µM.

The target in assay [5] is T2, Tyrosine-protein kinase ZAP-70 (Homo sapiens). Conditions: at 1 µM.
Assay [6] addresses Serine/threonine-protein kinase B-raf (Homo sapiens) (UniProt P15056). The following applies: at 0.1 µM.
Assay [7] has the same target. The following applies: at 1 µM.
For assay [8], the system named is Serine/threonine-protein kinase B-raf (Homo sapiens), P15056 [V600E]. The following applies: at 0.1 µM.
Serine/threonine-protein kinase B-raf (Homo sapiens), P15056 [V600E], sequence (P15056 whole entry V600E): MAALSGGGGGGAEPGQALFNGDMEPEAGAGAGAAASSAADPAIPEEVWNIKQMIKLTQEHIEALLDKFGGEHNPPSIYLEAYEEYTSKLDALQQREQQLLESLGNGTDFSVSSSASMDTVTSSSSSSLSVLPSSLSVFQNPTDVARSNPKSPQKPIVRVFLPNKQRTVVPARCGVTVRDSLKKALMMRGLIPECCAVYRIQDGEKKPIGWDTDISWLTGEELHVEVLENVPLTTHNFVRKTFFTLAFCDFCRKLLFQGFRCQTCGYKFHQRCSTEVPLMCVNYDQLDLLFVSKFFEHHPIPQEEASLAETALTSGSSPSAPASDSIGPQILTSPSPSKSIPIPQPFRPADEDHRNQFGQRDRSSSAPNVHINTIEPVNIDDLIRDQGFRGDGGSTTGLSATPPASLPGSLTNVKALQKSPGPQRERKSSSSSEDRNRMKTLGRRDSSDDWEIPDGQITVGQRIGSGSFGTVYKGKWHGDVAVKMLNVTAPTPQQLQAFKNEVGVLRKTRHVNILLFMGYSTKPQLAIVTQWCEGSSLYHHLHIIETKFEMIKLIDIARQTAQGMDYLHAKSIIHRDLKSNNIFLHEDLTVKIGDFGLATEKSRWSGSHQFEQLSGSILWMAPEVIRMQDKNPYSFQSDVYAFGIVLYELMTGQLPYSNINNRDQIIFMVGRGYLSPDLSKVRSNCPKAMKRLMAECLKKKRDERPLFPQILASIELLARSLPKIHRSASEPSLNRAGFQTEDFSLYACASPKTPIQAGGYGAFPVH
For assay [9] the test system is unchanged. Conditions: at 1 µM.
In assay [10] the target is RAF proto-oncogene serine/threonine-protein kinase (Homo sapiens) (UniProt P04049). The following applies: at 0.1 µM.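 Further: values are mean CRAF kinase inhibition from profiling of the GSK Published Kinase Inhibitor Set.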
RAF proto-oncogene serine/threonine-protein kinase (Homo sapiens), sequence (P04049 whole entry): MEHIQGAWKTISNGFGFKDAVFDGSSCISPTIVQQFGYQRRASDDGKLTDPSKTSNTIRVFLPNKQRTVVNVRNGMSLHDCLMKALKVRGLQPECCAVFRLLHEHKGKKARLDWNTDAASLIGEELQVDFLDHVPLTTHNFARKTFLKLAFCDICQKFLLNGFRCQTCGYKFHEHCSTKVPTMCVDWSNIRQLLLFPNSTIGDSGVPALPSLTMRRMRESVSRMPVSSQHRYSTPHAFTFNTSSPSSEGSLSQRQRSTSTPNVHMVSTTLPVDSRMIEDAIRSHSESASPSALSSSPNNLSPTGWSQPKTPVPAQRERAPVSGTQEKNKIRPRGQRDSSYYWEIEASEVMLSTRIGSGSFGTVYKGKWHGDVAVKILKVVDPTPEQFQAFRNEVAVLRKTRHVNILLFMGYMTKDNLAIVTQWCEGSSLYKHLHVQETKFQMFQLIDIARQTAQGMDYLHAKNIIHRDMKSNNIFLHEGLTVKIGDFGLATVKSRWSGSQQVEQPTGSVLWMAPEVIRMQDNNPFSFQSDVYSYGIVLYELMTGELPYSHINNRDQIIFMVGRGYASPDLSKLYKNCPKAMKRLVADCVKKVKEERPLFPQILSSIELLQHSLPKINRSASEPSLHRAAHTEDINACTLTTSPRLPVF

Structures are written as SMILES.

Usually inhibition stands for the change of the read-out against control, counted positive when it falls.

Serine/threonine-protein kinase B-raf (Homo sapiens), sequence (P15056 whole entry): as the sequence (P15056 whole entry V600E) above, with E600V counted along it

Take `CN1CCN(C(=O)c2ccc(NC(=O)Nc3ccc(N(C)c4ccnc(Nc5ccc(CS(C)(=O)=O)cc5)n4)cc3)cc2)CC1`: the inhibition is 21.9% in assay [1]; 2.29% in [2]; 16.2% in [3]; 2.02% in [4]; 5.2% in [5]; 2.69% in assay [6]. In addition, the inhibition in assay [7] worked out at 14.5%; in [8] it was 3.84%; in assay [9] it was 11.8%; in [10], 2.58%.

`c1ccc(Cc2nc3ccc(Nc4ncnc5ccccc45)cc3[nH]2)cc1`: the inhibition in [1] was 3.79%; in assay [2] it was 1.02%; in assay [3], 9.72%; in [4] it was 1.42%; in [5], -1.31%; in assay [6] it was 4.95%. Further, the inhibition in assay [7] is 6.09%; in assay [8] it was 4.48%; in assay [9], 5.36%; in assay [10] it was 3.87%.

Regarding `[O-][S+]1CCN(Cc2ccc(-c3ccc4ncnc(Nc5ccc(OCc6ccccc6)c(Cl)c5)c4c3)o2)CC1`, the inhibition was 2.86% in assay [1]; 6.47% in assay [2]; 39.1% in assay [3]; -3.44% in assay [4]; 1.8% in assay [5]; 3.08% in [6]. In addition, the inhibition in assay [7] is 3.86%; in assay [8], 2.34%; in assay [9] it was 3.29%; in assay [10], -1.87%.

Regarding `Cc1cc(O)cc(C)c1/C=C/c1cncc(C(=O)N(C)C)c1`, the inhibition stood at 2.81% in assay [1]; 0.44% in assay [2]; 1.22% in assay [3]; 1.81% in [4]; 2.36% in assay [5]; 3.04% in assay [6]. Also, the inhibition amounted to 3.56% in assay [7], 4.11% in [8], 3.14% in assay [9] and 6.23% in assay [10].

On to `Cc1ccc(NC(=O)CC2CC2)cc1-c1ccc(C(=O)NCC2CC2)cc1`, for which the inhibition in assay [1] was 4.65%; in assay [2] it was 1.53%; in assay [3], 2.46%; in assay [4], -0.2%; in assay [5], 2.11%; in assay [6], 4.43%. The inhibition in assay [7] worked out at 6.22%; in assay [8], 4.33%; in [9], 4.96%; in assay [10], 3.39%.

With `CN(C)C(=O)O[C@@H]1CN[C@@H](C#Cc2cc3ncnc(Nc4ccc(OCc5cccc(F)c5)c(Cl)c4)c3s2)C1`, the inhibition in [1] was -0.16%; in assay [2], 3.49%; in [3], 5.24%; in assay [4] it was 0.96%; in assay [5] it was 2.42%; in [6], 0.07%. The inhibition in [7] was 3.2%; in [8], 0.85%; in assay [9], 3.23%; in [10], -2.83%.

As to `CCn1c(-c2nonc2N)nc2ccc(F)cc21`, the inhibition in assay [1] came out at 5.61%; in assay [2], 4.26%; in assay [3] it was 8.39%; in [4] it was 3.33%; in [5], 2.76%; in assay [6], 8.45%. In addition, the inhibition in [7] is 7.77%; in assay [8], 9.84%; in assay [9], 7.05%; in assay [10], -0.53%.

With `CN(C)CCCn1c(-c2nonc2N)nc2cnccc21`, the inhibition in assay [1] came to 1.97%; in assay [2], 0.2%; in [3], 0.44%; in assay [4], 1.32%; in assay [5] it was 0.96%; in [6], 5.59%. Besides, the inhibition in assay [7] was determined as 6.07%; in [8] it was 5.51%; in [9], 5.34%; in assay [10], 7.16%.

On to `COc1cccc(-n2nc(C)c3c(N/N=C(\C)c4ccncc4)ncnc32)c1`, for which the inhibition in [1] was found to be 2.25%; in assay [2] it was 1.18%; in [3], 0.82%; in assay [4], 0.82%; in [5] it was 2.35%; in [6] it was 0.14%. In addition, the inhibition is -1.61% in [7], 0.28% in assay [8], -0.78% in assay [9] and -2.44% in [10].

On to `CCCN1CCCC(c2ccc(Nc3nc(Nc4cc(F)ccc4C(N)=O)c4cc[nH]c4n3)c(OC)c2)C1` (stereo not given), for which the inhibition in assay [1] worked out at 7.19%; in assay [2], 5.09%; in assay [3] it was 9.04%; in assay [4], 7.83%; in assay [5], 28.7%; in assay [6] it was 11.6%. The inhibition came to 40.1% in assay [7], 11.2% in assay [8], 35.5% in assay [9] and 1.24% in assay [10].

As to `NS(=O)(=O)c1ccc(N/N=C2\C(=O)Nc3ccc(Cl)cc32)cc1`, the inhibition in [1] was 5.46%; in [2], 1.72%; in assay [3] it was 3.69%; in [4], 1.01%; in assay [5], 3.02%; in [6] it was 4.45%. Further, the inhibition in assay [7] was 4.35%; in assay [8] it was 5.27%; in assay [9], 4.36%; in [10], -0.52%.

As to `FC(F)(F)c1ccc(-c2nn3ncccc3c2-c2ccnc(Nc3ccc4c(c3)OCCO4)n2)cc1`, the inhibition in assay [1] was 5.58%; in assay [2], 30%; in [3] it was 83.3%; in assay [4], 5.79%; in [5], 5.21%; in assay [6], -1.63%. Also, the inhibition in assay [7] is -1.17%; in [8], -1.85%; in assay [9] it was -1.18%; in [10], -0.32%.

With `CCS(=O)(=O)c1ccc(OC)c(Nc2nccc(N(C)c3ccc4c(C)n[nH]c4c3)n2)c1`, the inhibition in assay [1] is 7.2%; in [2], 29.3%; in assay [3], 73.9%; in assay [4], 0.81%; in [5] it was 2.48%; in [6], 6.4%. For the same compound, the inhibition is 8.1% in [7], 5.33% in [8], 5.98% in [9] and 1.8% in assay [10].

With `COc1cccc(-n2ncc3c(N/N=C/c4ccc(C)cc4)ncnc32)c1`, the inhibition in assay [1] is 4.49%; in assay [2] it was 4.03%; in assay [3], 13.8%; in assay [4], 3.63%; in [5], 11%; in [6], 7.21%. The inhibition came out at 11.2% in [7], 4.78% in assay [8], 6.08% in assay [9] and 7.72% in assay [10].

`NC(=O)c1sc(-n2cnc3ccccc32)cc1OCc1ccccc1Br`: the inhibition was 1.89% in [1]; 2.41% in assay [2]; 7.85% in assay [3]; -2.78% in [4]; -2.62% in assay [5]; 5.54% in [6]. In addition, the inhibition in [7] is 6.15%; in [8] it was 4.91%; in assay [9], 3.77%; in [10] it was 3.4%.

As to `Cc1cc(Cl)cc2c1NC(=O)C2=NNc1ccc(S(N)(=O)=O)cc1`, the inhibition was found to be 3.93% in assay [1]; 0.95% in assay [2]; 2.2% in [3]; 1.82% in assay [4]; 1.81% in assay [5]; 4.13% in assay [6]. Also, the inhibition in assay [7] amounted to 1.81%; in [8], 4.19%; in assay [9], 2.74%; in assay [10] it was 0.2%.

Regarding `N#Cc1cccc(Nc2nccc(-c3cnn4ncccc34)n2)c1`, the inhibition in assay [1] came out at 47.8%; in assay [2], 5.64%; in assay [3], 37%; in assay [4], 3.19%; in assay [5], 13.3%; in assay [6], 19.5%. Moreover, the inhibition in assay [7] is 65.2%; in [8], 18.8%; in assay [9] it was 65%; in assay [10], -0.47%.

For the origin of these results see ChEMBL document CHEMBL1961873, “Compounds: GSK PKIS; Assays: Nanosyn kinase panel” (2012).
